# Bioassay records: PubChem BioAssay, National Center for Advancing Translational Sciences (NCATS)
# Most compounds without a hit are left out; they make up all but 19% or so of the library.
# HT1080 IDH1KD tx: qHTS for induction of synthetic lethality in tumor cells producing 2HG: qHTS for the HT-1080-IDH1KD cell line. hit rate 2% among 360,000. HT-1080 IDH1 knockdown viability, ATP luminescence, 48 h. Potency, µM (titrated, usually from 46.1 µM), hits mostly cytotoxic
#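 CellTiter-Glo luminescence after 48 h compound exposure at 37 degrees C of IDH1-knockdown HT-1080 cells in 5% FBS RPMI. %Activity scaled between DMSO wells and cell-free media wells, with curves fitted and assigned curve classes.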
# TDP1 cell noCPT: qHTS for Inhibitors of human tyrosyl-DNA phosphodiesterase 1 (TDP1): qHTS in cells in absence of CPT; AID 686978, 2013; Potency, µM (series often up to 46.2 µM), hits mostly inhibitors; DT40 Tdp1-/- hTDP1 cells, no CPT, ATP luminescence, 48 h; hit rate 15% among 420,000; note: nearly all actives have a fitted effect of over 55% in size
#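 Luminescent ATP content (CellTiter-Glo) served as the growth readout. Knockout chicken DT40 cells expressing human TDP1 were exposed to compounds without camptothecin for a minimum 48 hr at 37 °C.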
# IL1B secr inh: qHTS for Inhibitors of Inflammasome Signaling: IL-1-beta AlphaLISA Primary Screen; hit rate 4.7% among 360,000; THP-1 LPS/ATP IL-1B secretion, AlphaLISA, 16 h; hits give low values; AID 743279, 2014; activity change, % at 57.5 µM; in the data active = activity change below about -50%; inconclusive = mostly about -30% to -49%
#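 THP-1 cells pretreated 1 hr with compounds (up to 57.5 uM final), then stimulated with LPS (250 ng/mL final) plus ATP (1.25 mM final); secreted IL-1B measured by AlphaLISA after 16 hr, decreased signal indicating inhibition.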
# HT1080-NT tox: qHTS for induction of synthetic lethality in tumor cells producing 2HG: qHTS for the HT-1080-NT fibrosarcoma cell line; HT-1080-NT fibrosarcoma viability, CellTiter-Glo ATP luminescence, 48 h; Potency, µM (highest dose often 46.1 µM), actives largely listed as cytotoxic; hit rate 1.6% among 360,000;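 note: NT is the 2HG producing partner of a matched IDH1 knockdown line; nearly all actives have a fitted effect of over 55% in size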
#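 Read-out is CellTiter-Glo luminescence after 10 minutes at room temperature, following 48 hours' compound treatment of HT-1080-NT cells (750 cells/well, RPMI, 5% FBS, 37 degrees C).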
# TDP1 cell CPT: qHTS for Inhibitors of human tyrosyl-DNA phosphodiesterase 1 (TDP1): qHTS in cells in presence of CPT | chicken DT40 Tdp1-/-;hTDP1 cells + 20 nM CPT, ATP luminescence, 48 h | Potency, µM (top dose mostly 46.2 µM), actives largely listed as inhibitors | hit rate 12% among 420,000; note: nearly all actives have a fitted effect of over 55% in size
#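 Cell growth measured by CellTiter-Glo luminescence after a minimum 48 h, 37 C compound exposure with 20 nM CPT in Tdp1-knockout DT40 cells stably expressing hTDP1, seeded 400/well; qHTS titration format.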
# Numbers stand for hits; – = inactive; ? = inconclusive; · = no result shown; ! = not active in a repeat; [ ] = another dose, or the depositor's remark. Unless noted, calls come from the whole dose curve; as a rule, active = well fitted curve in the direction sought with a large enough effect; inconclusive = small, poorly fitted or top-dose-only effect, or another doubt; inactive = no such curve, though single readings can be large; an effect the other way counts as inactive or inconclusive.
SMILES,HT1080 IDH1KD tx,TDP1 cell noCPT,IL1B secr inh,HT1080-NT tox,TDP1 cell CPT
Cc1onc(-c2c(Cl)cccc2Cl)c1C(=O)N/N=C(\N)COc1ccc(Cl)cc1,?,5.17µM,–,?,5.17µM
COc1ccccc1C(CNC(=O)c1oc2ccccc2c1C)N1CCCC1 (configuration not stated),–,23.1µM,–,–,?
Cc1cccc(C)c1Nc1c(-c2ccccn2)nc2ccc(Cl)cn12,·,?,·,·,–
CS(=O)(=O)c1ccc(Nc2nc(C(N)CCc3ccccc3)cs2)cc1 (configuration not stated),?,20.6µM,–,?,23.1µM
CCN1CCN(Cc2cccc(Oc3ccccc3)c2)CC1,–,–,–,–,–
Cc1cc(C)c(Cn2cnc(-c3ccc([N+](=O)[O-])cc3)c2)c(C)c1,?,15µM,-64,–,13µM
CC(Oc1ccccc1)C(=O)NCC1Cc2cc(F)cc(-c3ccccn3)c2O1 (configuration not stated),·,–,·,·,–[9.04 µM]
Nc1ccc(S(=O)(=O)Nc2nccs2)cc1N=Nc1ccccc1[N+](=O)[O-],–,–,–,–,–
Cc1ccc(S(=O)(=O)CCC(=O)NCc2ccco2)cc1,–,–,–,–,–
CN1C(=O)c2ccccc2Sc2ccc(NC(=O)COc3ccccc3)cc21,·,2.9µM,·,·,4.1µM
CCC(C)C(=O)Nc1nc(C)c(-c2csc(Nc3cc(OC)ccc3OC)n2)s1 (configuration not stated),–,15µM,–,–,16µM
Cc1nonc1C1CCCN1Cc1cn[nH]c1-c1ccc2c(c1)OCO2 (configuration not stated),–,–,–,–,–
Cc1ccc(-c2cc(C(=O)N/N=C/c3c[nH]c4ccccc34)n[nH]2)o1,–,?,–,–,?
Nc1cc([N+](=O)[O-])cc2oc(-c3ccccc3)cc12,–,?,–,–,–
CC(=O)c1ccc(Nc2ccc3cc(S(=O)(=O)N4CCCC4)ccc3n2)cc1,·,?,·,·,20.6µM
CC1Cc2ccccc2N1c1ncnc(N)c1[N+](=O)[O-] (configuration not stated),–,1.5µM,-92,–,4.1µM
CCOc1cc(CNC(=O)C2CCN(c3nc4ccccc4[nH]3)CC2)cc(OCC)c1OCC,·,16.4µM,·,·,20.6µM
COC(=O)Cc1ccc(N(Cc2ccccc2F)S(=O)(=O)c2ccc(Cl)cc2)cc1,–,15µM,–,–,?
O=C(Nc1ccc2c(c1)OCCO2)c1cc2sccc2n1Cc1ccccc1,–,?,?,–,18µM
COc1ccc(NC(=O)CSc2nc3c([nH]c4ccccc43)c(=O)n2-c2ccccc2)c(OC)c1,·,–,·,·,–
Cn1nc(Cc2n[nH]c(=S)n2C)c2ccccc2c1=O,–,–,–,–,–
O=C(NCC1CCCO1)c1ccccc1-c1nc(-c2ccc(Cl)cc2)no1 (configuration not stated),–,18µM,–,–,18µM
O=C(/C=C/c1ccccc1)c1ccc(NC2=NCCCS2)cc1,–,12µM,-102,–,15µM
Cc1cc(C)n(-c2nnc(Nc3ccc(C)c(Cl)c3)c3ccccc23)n1,·,8.2µM,·,·,?
O=C(CCSc1ccccc1)NC(=O)COC(=O)c1ccc(OC(F)F)cc1,–,–,–,–,–
SMILES,HT1080 IDH1KD tx,TDP1 cell noCPT,IL1B secr inh,HT1080-NT tox,TDP1 cell CPT
COc1ccc(/C=C/C(=O)Nc2c(C)nn(C)c2C)cc1COc1ccc(Cl)cc1Br,–,?,?,–,18.4µM
Cc1cc(/C=C2/NC(=O)NC2=O)c(C)n1-c1ccccn1,–,–,–,–,–
O=C(NCCS(=O)(=O)N1CCCCC1)c1ccccc1,–,–,–,–,–
CC(C)c1cccc(-c2ccc3c(c2)S(=O)(=O)c2cccc(C(=O)NCc4ccccc4)c2C3=O)c1,–,23.1µM,–,–,?
Cc1cc(C(=O)NCCc2ccc(Cl)cc2)c2c(C)nn(-c3cccc(F)c3)c2n1,·,–,·,·,–
Cc1ccc(C(=O)C2CCN(CC(=O)Nc3nc(C)cs3)CC2)cc1,–,16µM,–,–,21µM
Cc1cc(C)c(NC(=O)C2CCN(c3nc4ccccc4[nH]3)CC2)c(C)c1,·,–,·,·,?
CCNC(=O)c1ccccc1-c1nc(-c2ccccc2Cl)no1,–,18µM,–,–,?
